Values joined by “and” are separate entries in the source; they are usually repeats but may differ in a detail not shown here. Equal entries are not always repeated. Out of some 5,500 compounds screened, about 2,000 (36%) were called active. Inconclusive results (about 18%) are left out. No stated cut-off is given here; in the data, active means normalized growth mostly below about 0.91 (no sharp cut-off); inconclusive means no clear call, values can overlap the other calls; inactive means mostly above about 0.92. This is one part of the list.
Experiment: chemical genetic growth profiling, strain panel (AID 1159580);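 further: tested at 20 µM; growth read once vehicle control cultures reached saturation at 30 °C; 1 = growth at the plate median or of vehicle wells; lower values mean less growth of the strain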
Details: S. cerevisiae deletion strains, growth OD

Measured: normalized growth

CC1(C)[C@@H]2CC[C@@]1(C)C(=O)C2
inactive: locus YAL013W, strain DEP1, hits give low values 0.962 | locus YAL021C, strain ccr4, hits give low values 0.97 | locus YAL026C, strain drs2, hits give low values 1.03 | locus YAL030W, strain snc1, hits give low values 1.02 | locus YBL061C, strain skt5, hits give low values 1.02 | locus YBR009C, strain hhf1, hits give low values 1.01 | locus YBR021W, strain FUR4, hits give low values 1 | locus YBR023C, strain chs3, hits give low values 1.01 | locus YBR171W, strain sec66, hits give low values 1.02 | locus YBR229C, strain ROT2, hits give low values 0.99 | locus YBR231C, strain swc5, hits give low values 1.01 | locus YBR279W, strain paf1, hits give low values 0.993 | locus YCL011C, strain gbp2, hits give low values 1 | locus YCL016C, strain dcc1, hits give low values 0.987 | locus YCL029C, strain bik1, hits give low values 1 | locus YCL061C, strain MRC1, hits give low values 1.02 | locus YCL069W, strain vba3, hits give low values 1.02 | locus YCR088W, strain abp1, hits give low values 1.01 | locus YDL005C, strain med2, hits give low values 1.01 | locus YDL035C, strain GPR1, hits give low values 1.01 | locus YDL040C, strain nat1, hits give low values 1 | locus YDL074C, strain BRE1, hits give low values 1.02 | locus YDL101C, strain DUN1, hits give low values 1 | locus YDL134C, strain PPH21, hits give low values 0.994 | locus YDL185W, strain tfp1, hits give low values 1 | locus YDL192W, strain arf1, hits give low values 1 | locus YDR001C, strain nth1, hits give low values 1.01 | locus YDR069C, strain doa4, hits give low values 1.02 | locus YDR101C, strain arx1, hits give low values 0.995 | locus YDR137W, strain rgp1, hits give low values 1.02 | locus YDR159W, strain sac3, hits give low values 1.06 | locus YDR162C, strain NBP2, hits give low values 1.01 | locus YDR195W, strain ref2 0.972 | locus YDR297W, strain sur2, hits give low values 1.02 | locus YDR318W, strain mcm21, hits give low values 0.996 | locus YDR334W, strain swr1, hits give low values 1.01 | locus YDR335W, strain msn5, hits give low values 0.993 | locus YDR388W, hits give low values 1.01 | locus YDR392W, strain spt3, hits give low values 0.902 | locus YDR502C, strain sam2, hits give low values 0.995 | locus YEL003W, strain gim4, hits give low values 1.01 | locus YEL037C, strain rad23, hits give low values 1 | locus YEL061C, strain CIN8 (second series), hits give low values 1 | locus YEL061C, strain CIN8, hits give low values 1 | locus YER015W, strain faa2, hits give low values 1.01 | locus YER016W, strain bim1, hits give low values 1.01 | locus YER110C, hits give low values 1.01 | locus YER111C, strain swi4, hits give low values 1.01 | locus YER155C, strain BEM2 (second series), hits give low values 1.02 | locus YER155C, strain BEM2, hits give low values 0.982 | locus YER167W, strain BCK2, hits give low values 0.992 | locus YFR010W, strain ubp6, hits give low values 1.02 | locus YGL078C, strain dbp3, hits give low values 0.996 | locus YGL086W, strain mad1, hits give low values 0.995 | locus YGL167C, strain pmr1, hits give low values 1.01 | locus YGL173C, strain kem1, hits give low values 1.03 | locus YGL227W, strain vid30, hits give low values 1.01 | locus YGL240W, strain doc1, hits give low values 1.01 | locus YGL248W, strain PDE1, hits give low values 0.99 | locus YGL253W, strain hxk2, hits give low values 1.02 | locus YGR078C, strain PAC10, hits give low values 1.01 | locus YGR135W, strain pre9, hits give low values 0.996 | locus YGR252W, strain gcn5, hits give low values 0.937 | locus YHR013C, strain ard1, hits give low values 0.991 | locus YHR027C, strain rpn1, hits give low values 1.02 | locus YHR030C, strain SLT2, hits give low values 1 and 1.03 | locus YHR079C, strain IRE1 (second series), hits give low values 0.997 | locus YHR079C, strain IRE1, hits give low values 1.05 | locus YHR094C, strain hxt1, hits give low values 1 | locus YHR129C, strain ARP1, hits give low values 1 | locus YHR142W, strain chs7, hits give low values 0.989 | locus YHR200W, strain rpn10, hits give low values 1 | locus YIL066C, strain RNR3, hits give low values 1.03 | locus YIL073C, strain SPO22, hits give low values 1.02 | locus YIL125W, strain kgd1, hits give low values 1 | locus YIR030C, strain dcg1, hits give low values 0.996 | locus YJL092W, strain hpr5, hits give low values 1.01 | locus YJL095W, strain BCK1 (second series), hits give low values 1.01 | locus YJL095W, strain BCK1, hits give low values 1.02 and 1.05 | locus YJL115W, strain asf1, hits give low values 1.01 | locus YJL129C, strain trk1, hits give low values 1.03 | locus YJL134W, strain LCB3, hits give low values 0.995 | locus YJL154C, strain vps35, hits give low values 1.01 | locus YJL164C, strain tpk1, hits give low values 0.98 | locus YJL166W, strain qcr8, hits give low values 1.03 | locus YJL168C, strain set2, hits give low values 1.01 | locus YJL187C, strain SWE1 (second series), hits give low values 1.01 | locus YJL187C, strain SWE1, hits give low values 1 | locus YJR043C, strain POL32, hits give low values 1.01 | locus YJR066W, strain TOR1, hits give low values 0.973 | locus YKL009W, strain mrt4, hits give low values 0.987 | locus YKL068W, hits give low values 0.992 | locus YKL085W, strain MDH1 (second series), hits give low values 1.01 | locus YKL085W, strain MDH1, hits give low values 1.01 | locus YKL160W, strain elf1, hits give low values 0.976 | locus YKR001C, strain vps1, hits give low values 0.992 | locus YKR026C, strain gcn3, hits give low values 1.01 | locus YKR091W, strain srl3, hits give low values 0.996 | locus YLL001W, strain dnm1, hits give low values 0.962 | locus YLL026W, hits give low values 1.01 | locus YLL041C, strain sdh2, hits give low values 1.01 | locus YLR027C, strain aat2, hits give low values 1.01 | locus YLR039C, strain RIC1, hits give low values 1.03 | locus YLR058C, strain SHM2, hits give low values 1 | locus YLR102C, strain apc9, hits give low values 0.992 | locus YLR113W, strain HOG1, hits give low values 1.05 | locus YLR221C, strain rsa3, hits give low values 1.05 | locus YLR258W, strain gsy2, hits give low values 0.986 | locus YLR262C, strain YPT6 (second series), hits give low values 1.01 | locus YLR262C, strain YPT6, hits give low values 1.05 | locus YLR268W, strain sec22, hits give low values 0.987 | locus YLR320W, strain mms22, hits give low values 1.04 | locus YLR330W, strain CHS5, hits give low values 0.996 | locus YLR342W, strain FKS1 (second series), hits give low values 1.02 | locus YLR342W, strain FKS1, hits give low values 1.01 | locus YLR357W, strain rsc2, hits give low values 0.993 | locus YLR370C, strain arc18, hits give low values 1.01 | locus YLR371W, strain rom2, hits give low values 1 | locus YLR384C, strain iki3, hits give low values 1.02 | locus YLR418C, strain cdc73, hits give low values 0.994 | locus YML016C, strain PPZ1, hits give low values 0.997 | locus YML032C, strain rad52, hits give low values 1 | locus YML120C, strain ndi1, hits give low values 0.981 | locus YML124C, strain tub3, hits give low values 1.01 | locus YMR058W, strain fet3, hits give low values 1.03 | locus YMR078C, strain ctf18, hits give low values 1.01 | locus YMR125W, strain sto1, hits give low values 0.987 | locus YMR129W, hits give low values 1 | locus YMR205C, strain PFK2, hits give low values 1 | locus YMR223W, strain ubp8, hits give low values 1 | locus YMR231W, strain pep5, hits give low values 1.01 | locus YMR307W, strain GAS1, hits give low values 0.98 | locus YNL067W, strain RPL9B, hits give low values 1 | locus YNL071W, strain lat1, hits give low values 1.01 | locus YNL183C, strain NPR1, hits give low values 0.985 | locus YNL209W, strain ssb2, hits give low values 0.991 | locus YNL233W, strain BNI4, hits give low values 1.01 | locus YNL248C, strain rpa49, hits give low values 1.04 | locus YNL250W, strain rad50, hits give low values 1.03 | locus YNL271C, strain bni1, hits give low values 1 | locus YNL298W, strain CLA4, hits give low values 0.99 | locus YNL307C, strain MCK1, hits give low values 0.997 | locus YNL322C, strain KRE1 (second series), hits give low values 1.01 | locus YNL322C, strain KRE1, hits give low values 0.985 | locus YNR049C, strain mso1, hits give low values 1.01 | locus YNR052C, strain pop2, hits give low values 0.999 | locus YOL012C, strain htz1 1.32 | locus YOL147C, strain pex11, hits give low values 1 | locus YOR001W, strain rrp6, hits give low values 1.07 | locus YOR061W, strain CKA2, hits give low values 1.01 | locus YOR069W, strain VPS5, hits give low values 1 | locus YOR070C, strain gyp1, hits give low values 1.03 | locus YOR080W, strain dia2, hits give low values 1.01 | locus YOR083W, strain WHI5, hits give low values 0.973 | locus YOR106W, strain vam3, hits give low values 0.991 | locus YOR136W, strain idh2, hits give low values 0.991 | locus YOR144C, strain elg1, hits give low values 0.996 | locus YOR184W, strain ser1, hits give low values 0.992 | locus YOR231W, strain MKK1, hits give low values 1.05 | locus YOR265W, strain rbl2, hits give low values 1 | locus YOR270C, strain vph1, hits give low values 1.06 | locus YOR290C, strain snf2, hits give low values 0.969 | locus YOR316C, strain cot1, hits give low values 0.999 | locus YPL051W, strain arl3, hits give low values 0.997 | locus YPL055C, strain LGE1, hits give low values 1 | locus YPL078C, strain atp4, hits give low values 0.966 | locus YPL106C, strain sse1, hits give low values 1.01 | locus YPL240C, strain hsp82, hits give low values 1.01 | locus YPL241C, strain CIN2, hits give low values 1 | locus YPL256C, strain CLN2, hits give low values 1.01 | locus YPR119W, strain clb2, hits give low values 0.998 | locus YPR141C, strain kar3, hits give low values 0.986 | locus YPR163C, strain tif3, hits give low values 0.999 | locus YPR167C, strain met16, hits give low values 1 | strain wtn01, hits give low values 0.987

Source: PubChem BioAssay AID1159580 (chemical genetic matrix, 2015)
